Inconclusive results are not listed. Entries that show only a call come without a potency. Values without a mark were called inactive. The source made the active and inactive calls. Calls come from the whole dose curve; as a rule, active = well fitted cell-killing curve with a large enough effect; inconclusive = small, poorly fitted or top-dose-only effect, or effect the other way; inactive = flat fitted curve, though single readings scatter.
Columns and labels:
Experiment in all cases: Primary qHTS to identify gynecologic anti-cancer compounds using libraries of approved drugs and bioactive compounds (AID 1345084); note: nearly all actives have a fitted effect of over 55% in size
C33A = conditions: Gynecologic cancer cell panel viability, ATPlite luminescence, 48 h; series mostly up to 57.5 µM
Summary of the method: (§1)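 In this quantitative HTS, cell killing is estimated from loss of ATP-dependent luciferase light. Cells see five compound concentrations over a 48 h exposure.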

CASKI = conditions: Gynecologic cancer cell panel viability, ATPlite luminescence, 48 h; series mostly up to 57.5 µM
Summary of the method: as §1

Es-2 = conditions: Gynecologic cancer cell panel viability, ATPlite luminescence, 48 h; series mostly up to 57.5 µM
Summary of the method: as §1

HeLa = conditions: Gynecologic cancer cell panel viability, ATPlite luminescence, 48 h; series mostly up to 57.5 µM
Summary of the method: as §1

Hek293T = conditions: Gynecologic cancer cell panel viability, ATPlite luminescence, 48 h, control line for the selectivity index; series mostly up to 57.5 µM
Summary of the method: as §1

JEG-3 = conditions: Gynecologic cancer cell panel viability, ATPlite luminescence, 48 h; series mostly up to 57.5 µM
Summary of the method: as §1

OV90 = conditions: Gynecologic cancer cell panel viability, ATPlite luminescence, 48 h; series mostly up to 57.5 µM
Summary of the method: as §1
Potency is the fitted concentration of half-maximal effect.

Compound	Potency (C33A)	Potency (CASKI)	Potency (Es-2)	Potency (HeLa)	Potency (Hek293T)	Potency (JEG-3)	Potency (OV90)
O=C(Nc1cccnc1)c1cc(-c2ccnc(F)c2)ccc1OCc1ccccc1	inactive	inactive	inactive	inactive	inactive	inactive	inactive
C=C1C(=O)O[C@@H]2C=C(COC(C)=O)CC/C=C(\CO)CC[C@@H]12	inactive	inactive	inactive	inactive	inactive	inactive	inactive
Cc1ccc(-c2ncccn2)c(C(=O)N2C[C@H](COc3ccc(F)cn3)CC[C@H]2C)c1	inactive	inactive	inactive	inactive	inactive	inactive	inactive
CN(CC1COCCO1)S(=O)(=O)Nc1ccc2ccc3ncc(-c4cnn(C)c4)cc3c(=O)c2c1 (centres undefined)	inactive	inactive	inactive	14.1 µM (active)	inactive	inactive	inactive
CNc1nc(Nc2ccc(C(=O)N3CCOCC3)cc2OC)nc2[nH]cc(Cl)c12	inactive	inactive	inactive	inactive	inactive	inactive	inactive
C[C@@H](N[C@H]1CCCC[C@@H]1NC(=O)c1ccc(Cl)cc1)c1cccc2ccccc12	inactive	inactive	inactive	inactive	inactive	–	inactive
N#Cc1ccc(-c2ccc(S(=O)(=O)Nc3cccc(N)n3)cc2)cc1	inactive	inactive	inactive	inactive	–	inactive	inactive
COc1cc2nc(N3CCN(C(=O)c4ccco4)C4CCCCC43)nc(N)c2cc1OC (centres undefined)	inactive	inactive	inactive	inactive	inactive	inactive	inactive
COc1cc(O)cc(/C=C/c2cccc(O)c2)c1	inactive	inactive	inactive	inactive	inactive	inactive	inactive
CC(C)C[C@@H](C(=O)N[C@@H](Cc1ccc(OCc2ccccc2)cc1)C(=O)NC(C)(C)C)N(C)Cc1ccc(C(C)(C)C)cc1	inactive	inactive	inactive	inactive	inactive	inactive	inactive
O=c1cc(NCCCN[C@@H]2CCOc3c(Br)cc(Br)cc32)[nH]c2ccsc12	inactive	inactive	inactive	inactive	–	inactive	inactive
CCCc1cc2c(N3CCN(C4=NCC(C)(C)S4)CC3)ncnc2s1	inactive	inactive	inactive	inactive	–	inactive	–
C=C1CCC[C@]2(C)CC/C(=C(/CO)C(=O)OC)C[C@@H]12	inactive	inactive	inactive	inactive	inactive	inactive	inactive
CCCCCCCCC(=O)N[C@H](CN1CCCC1)[C@H](O)c1ccc2c(c1)OCCO2	inactive	inactive	inactive	inactive	–	inactive	–
O=C(Nc1ccc(-c2ccc(Cl)c(Cl)c2)cc1)C1=C(O)c2ccccc2S(=O)(=O)N1	inactive	inactive	inactive	inactive	–	inactive	inactive
C[C@@H](O[C@H]1OCCN(Cc2nn(P(=O)(O)O)c(=O)[nH]2)[C@H]1c1ccc(F)cc1)c1cc(C(F)(F)F)cc(C(F)(F)F)c1	inactive	inactive	inactive	inactive	inactive	inactive	inactive
C=C(C)C1CC(O)C(C)C12CC(O)C1(C)OC1C2O (centres undefined)	11.2 µM (active)	12.6 µM (active)	8.91 µM (active)	14.1 µM (active)	–	28.2 µM (active)	7.08 µM (active)
C[C@@H](c1ccc2nccn2c1)n1nnc2ncc(-c3cnn(C)c3)nc21	inactive	inactive	inactive	inactive	inactive	inactive	inactive
COc1ccc([C@H](Cc2ccncc2)c2ccccc2)cc1OC1CCCC1	inactive	inactive	inactive	inactive	inactive	inactive	inactive
C=C(C)C1=C[C@@]2(C)C(=CC1=O)CC[C@@H](O)[C@@H]2C	inactive	inactive	inactive	inactive	inactive	inactive	inactive
C/C=C\NC(=O)C1NC(=O)C(CC(N)=O)NC(=O)C(NC(=O)C(=O)C(C)CC)Cc2ccc(O)c(c2)-c2cccc3c2NC(=O)C3(O)C1O (centres undefined)	inactive	inactive	inactive	inactive	inactive	inactive	inactive
COC(CCc1ccc(O)cc1)CC(=O)CCc1ccc(O)cc1 (centres undefined)	inactive	inactive	inactive	inactive	inactive	–	inactive

From PubChem BioAssay (NCATS)
